# ssDAF-12 act – S. stercoralis DAF-12 activation, primary screen. HEK293 ssDAF-12/GRIP1 lit1-tk-luc reporter, luminescence; % of 3 µM dafachronic acid response. activation, % at 6.8 µM. 1% of 370,000 active. AID 652126;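 active means activation above the mean over all tested compounds plus 3 SD, cut at about 0.9% in these data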;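 further: 0% = DMSO-only wells and 100% = 3 µM delta7-dafachronic acid wells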
# hcDAF12 agonist – activators of H. contortus DAF-12 nuclear receptor | AID 652067 | activation, % at 6.8 µM | HEK293 hcDAF-12 lit1-tk-luc reporter, luminescence; 0% DMSO, 100% Δ7-dafachronic acid | 1.4% of 370,000 active;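 active means activation above the mean of all tested compounds plus 3 SD, cut at about 5.5% in these data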;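 further: 100% = response to 3 µM Δ7-dafachronic acid high control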
# DAX1 inh-1 – inhibits human nuclear receptor DAX1 | P51843 | HEK293 Gal4-DAX1 luciferase reporter, luminescence | inhibition, % at 6.75 µM | 0.99% of 340,000 active | AID 504766;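 active means inhibition above the mean over all tested compounds plus 3 SD, cut at about 4.2% in these data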;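 further: 0% = DAX1-transfected cells with DMSO and 100% = empty-vector control cells with DMSO; inhibition shows as a rise in luminescence from relieved DAX1 repression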
# DAX1 inh-2 – DAX1 (NR0B1) inhibition, primary screen | HEK293T StAR-luciferase reporter, SF-1/DAX-1 repression relief | inhibition, % at 6.8 µM | 1.1% of 370,000 active;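 active means inhibition above the mean over all tested compounds plus 3 SD, cut at about 3.6% in these data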;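 further: 0% = DAX-1 cells with DMSO and 100% = cells lacking DAX-1 with DMSO; higher inhibition means more luminescence from relief of DAX-1 repression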
# hgDAF-12 ag – agonists of H. glycines DAF-12 nuclear receptor; 1.8% of 370,000 active; HEK293 GAL4-hgDAF12 UAS-luciferase reporter, agonist luminescence; normalized to butyrate control; activation, % at 6.8 µM; AID 687014;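 active means activation above a cutoff set at the mean of all screened compounds plus 3 SD, cut at about 10% in these data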;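 further: 0% = DMSO wells and 100% = sodium butyrate wells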
# hgDAF12 conf – confirmation of H. glycines DAF-12 agonists; shares compounds with hgDAF-12 ag; HEK293 GAL4-hgDAF12 luciferase reporter, agonist mode; percent of butyrate response; activation, % at 6.8 µM; 80% of 3,300 active; AID 743050;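 active means mean activation over triplicate wells above the hit cutoff derived from the earlier primary screen, cut at about 11% in these data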;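 further: 0% = DMSO low control and 100% = 2 mM sodium butyrate high control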
# LXRb DAF12 ctr – LXR-beta agonism as DAF-12 counter-screen; activation, % at 6.8 µM; 3,300 tested, under 10 active; shares compounds with hgDAF-12 ag; HEK293 Gal4-LXR luciferase reporter, 24 h;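 active means mean activation of the triplicate above a set limit carried over from the primary screen, none filed active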
# Target sequence (P55055 whole entry, looked up, the tested form may be a part): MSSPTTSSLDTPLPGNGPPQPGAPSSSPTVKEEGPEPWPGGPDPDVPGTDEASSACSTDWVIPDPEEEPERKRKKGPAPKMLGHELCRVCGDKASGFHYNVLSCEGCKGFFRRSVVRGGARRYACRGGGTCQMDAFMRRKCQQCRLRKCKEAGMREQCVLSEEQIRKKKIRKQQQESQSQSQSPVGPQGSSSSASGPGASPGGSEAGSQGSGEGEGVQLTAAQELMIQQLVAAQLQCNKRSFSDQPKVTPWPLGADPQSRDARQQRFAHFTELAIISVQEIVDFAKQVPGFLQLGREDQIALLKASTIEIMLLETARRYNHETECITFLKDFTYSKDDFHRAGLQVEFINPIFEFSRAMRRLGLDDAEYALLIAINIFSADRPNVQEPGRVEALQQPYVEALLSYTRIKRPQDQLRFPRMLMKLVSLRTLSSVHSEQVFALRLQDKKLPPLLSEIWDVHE
# An asterisk follows results filed as active; nt = no result shown. Hits are enriched below; roughly 4.1% of the tested compounds scored in any of these assays.
SMILES,ssDAF-12 act,hcDAF12 agonist,DAX1 inh-1,DAX1 inh-2,hgDAF-12 ag,hgDAF12 conf,LXRb DAF12 ctr
COC(=O)[C@]12C[C@H](CC(=O)NCC34CC5CC(CC(C5)C3)C4)C(=O)N(Cc3ccc(Cl)cc3Cl)C1=C[C@H](C(C)C)O[C@@H]2C1CC1,-2,-1,nt,0,3,nt,nt
Cc1nn2c(N)c(-c3ccccc3)cnc2c1-c1ccc(Cl)cc1,1,3,1,1,14*,17*,0
Cn1cccc1/C=C1\SC(=O)N(c2ccccc2)C1=O,0,3,3,2,16*,20*,1
COC(=O)C[C@H]1CC[C@@H]2[C@H](COc3ccc(NC(=O)c4ccccc4OC)cc3C(=O)N2C)O1,0,-2,nt,0,15*,0,0
Cc1ccc2nc(NC(=O)c3ccc(Br)o3)sc2c1,1,6.3*,4,2,15*,17*,1
C/C(=C\c1ccccc1)C(=O)NCCc1ccccc1,0,4,1,3,19*,16*,0
CCCC1CCC2(CCC(=O)N2CCO)CC1 (stereo unspecified),-2,-1,nt,1,4,nt,nt
COc1ccc(NC(=O)n2ncc3c(C)cccc32)cc1OC,0,-1,0,1,5,nt,nt
CCCCc1ccc2nc(NC(=O)c3ccco3)sc2c1,0,5,nt,nt,22*,19*,1
Cc1ccc(-c2cn3cccnc3n2)cc1,-1,2,1,2,15*,11*,0
Cc1nn(-c2ccccc2)c(C)c1/C=N/O,-1,-1,0,0,1,nt,nt
CCCC(=O)NC(=S)Nc1sc2c(c1C(N)=O)CCC2,0,1,0,0,5,nt,nt
CC(=O)c1cc(-c2ccc([N+](=O)[O-])cc2)c(=O)n2c1CCC2,-1,-1,nt,-1,-2,nt,nt
O=C(CCc1ccccc1)N[C@H]1[C@H](OC(=O)c2ccco2)CCC[C@@]12C(=O)N(Cc1ccccc1)c1ccccc12,-2,-2,nt,-1,-1,nt,nt
COc1ccc(NC(=O)c2cc3ccc(O)cc3o/c2=N\O)cc1,1,5.7*,0,3,18*,15*,1
CC(=O)Nc1ccc2c(c1)C(=O)c1ccccc1C2=O,0,6.5*,2,2,14*,18*,1
S=c1nc(-c2ccccc2)c(-c2ccccc2)n[nH]1,-1,-1,1,0,3,nt,nt
CCCC1CCC2(CC1)CCC2OC(=S)Nc1ccc(Cl)cc1 (stereo unspecified),-2,3,nt,nt,0,nt,nt
COc1ccc(S[C@]2(C(=O)N3CCOCC3)CC(=O)N(S(=O)(=O)c3ccc(F)cc3)[C@@H]2c2ccc(OC)cc2)cc1,-1,0,nt,-2,-1,nt,nt
Cc1nn2cc(-c3ccc(Cl)cc3)nc2s1,0,5,2,3.9*,14*,16*,1
CCN(CC)c1ccc(NC(=O)c2ccccc2F)cc1,1,5.6*,0,2,14*,21*,1
COc1cc(C2Nc3ccccc3C(=O)N2c2ccc(Cl)cc2)c(Cl)cc1OCC(=O)O (stereo unspecified),1,5,3,4.0*,14*,9,1
CSc1ncc(C(=O)Nc2ccccc2C)c(C)n1,-1,-3,0,-1,1,nt,nt
COc1cccc(N2C(=O)C(c3ccccc3)=C(c3nc4ccccc4s3)C2NC(C)=O)c1 (stereo unspecified),-1,0,0,0,-1,nt,nt
O=C(NNC(=S)Nc1ccc(Cl)cc1)c1cccs1,-1,2,3,2,14*,7,0
COC(=O)c1ccc(OS(=O)(=O)N(C)C)cc1,0,1,1,1,20*,6,0
COc1cc(C(NC(=O)C(F)(F)F)C2CCCC=C2c2ccccc2)cc(OC)c1OC (stereo unspecified),-1,0,nt,0,1,nt,nt
Cc1ccc(C(=O)Nc2ccc3c(c2)OCO3)o1,1,3,1,2,10,nt,nt
COC(=O)[C@]12C[C@H](CC(=O)NCCCCc3ccccc3)C(=O)N(Cc3ccco3)C1=C[C@H](COCc1ccccc1)O[C@@H]2C,-1,-1,nt,-1,4,nt,nt
